This passage reports Potency results from PubChem BioAssay (NCATS).

Results filed as inconclusive are left out. Entries that show only a call come without a potency. Calls of active or inactive are those of the source. Calls come from the whole dose curve; as a rule, active = well fitted inhibition curve with a large enough effect in the signal ratio, with a control signal flat (not every such curve was filed as active); inconclusive = small, poorly fitted or top-dose-only effect, or effect the other way, or a change in a side signal; inactive = no such curve, though single readings can be large or run the other way; the % refers to the signal ratio.

This test deals with Peroxisome proliferator-activated receptor delta (Homo sapiens) (UniProt Q03181). The test can be described thus: qHTS assay for small molecule antagonists of peroxisome proliferator-activated receptor delta signaling (AID 588535). The following applies: HEK293T PPARd-UAS-bla, beta-lactamase FRET ratio, 18 h; series mostly up to 76.7 µM. An excerpt: NIH Chemical Genomics Center [NCGC] U.S. Environmental Protection Agency [EPA] National Institutes of Environmental Health Sciences [NIEHS] National Toxicology Program [NTP] NCGC Assay Overview The Peroxisome proliferator-activated receptors (PPARs) are lipid-activated transcription factors of the nuclear receptor superfamily with three distinct subtypes namely PPAR alpha, PPAR delta (also called PPAR beta) and PPAR gamma. All these subtypes heterodimerizes with Retinoid X receptor (RXR) and have different physiological functions. […] This role of PPAR delta implicates the potential use of its ligands in the treatment of metabolic disorders.
Sequence of Peroxisome proliferator-activated receptor delta (Homo sapiens) (Q03181 whole entry, looked up): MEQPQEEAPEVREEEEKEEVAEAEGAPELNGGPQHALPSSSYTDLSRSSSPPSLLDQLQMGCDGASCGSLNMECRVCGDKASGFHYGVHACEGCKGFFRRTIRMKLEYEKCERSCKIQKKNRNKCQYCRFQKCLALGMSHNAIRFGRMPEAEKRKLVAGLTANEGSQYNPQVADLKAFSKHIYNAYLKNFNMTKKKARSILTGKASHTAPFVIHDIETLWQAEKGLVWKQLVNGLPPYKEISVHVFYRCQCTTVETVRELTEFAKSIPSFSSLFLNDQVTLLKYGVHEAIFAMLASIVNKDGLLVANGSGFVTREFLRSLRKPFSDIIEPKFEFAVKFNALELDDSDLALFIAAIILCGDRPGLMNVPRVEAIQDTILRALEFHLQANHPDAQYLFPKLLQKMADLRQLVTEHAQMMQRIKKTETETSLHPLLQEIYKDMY
NCGC Assay Protocol Summary Using a beta-lactamase reporter-gene under control Peroxisome Proliferator-Activated Receptor delta (PPAR-delta) response element, a cell-based assay [GeneBLAzer (PPAR-delta-UAS-bla assay developed by Invitrogen] was used to measure PPAR-delta ligands signaling. GeneBLAzer PPAR-delta-UAS-bla HEK293T cells were used with assay medium containing 2% charcoal/dextran FBS. The assay was performed in clear bottom black Greiner 1536-well plates. Library compounds were measured for their ability to inhibit the reporter gene activity. Compounds were screened in a titration series in 1536-well format. The fluorescence intensity (405 nm excitation, 460/530 nm emission) was measured using an EnVision plate reader. […] Concentration-response titration points for each compound were fitted to the Hill equation yielding concentrations of half-maximal inhibition (IC50) and maximal response (efficacy) values. qHTS protocol for PPAR-delta beta-lactamase assay in antagonist mode [Step] [Parameter] [Value] [Description] 1. Reagent; 5 uL; 4000 cells/well 2. Incubation; 37 C for 5 hrs 3. Compounds; 23 nL; 0.59 nM to 92 uM 4. […] Incubation; 37 C for 18 hrs 7. Detection reagent; 1 uL of CCF4-dye 8. Incubation; RT for 2 hrs 9. Detection; Fluorescence; Envision plate reader
On to `CCOCC(=O)O`, for which the Potency entry was “inactive”.

In the case of `Nc1cccc(O)c1`, the Potency entry was “inactive”.

Take `c1ccc(Nc2ccccc2)cc1`: the Potency result was “inactive”. As for `O=C(Cl)c1c(Cl)cccc1Cl`, the Potency result was “inactive”.

With `CC(O)COC(C)(C)C` (stereo not given), the Potency result was “inactive”. Turning to `CC(=O)CC(C)C`, the Potency entry is “inactive”. The entry for `CC=C(Cl)Cl` is “inactive”; for `Cc1ccc(C)c(N)c1` it is “inactive”. On to `C=C(C)C1CC=C(C)C(OC(C)=O)C1` (stereo not given), for which the Potency entry is “inactive”. As to `Nc1ccccc1S(=O)(=O)O`, the Potency result was “inactive”.

On to `NC(=O)c1cccc([N+](=O)[O-])c1`, for which the Potency entry was “inactive”.

Consider `CCCCCCCCC`, for which the Potency entry is “inactive”.

For `CCC(C)(C)OC`, the Potency entry is “inactive”. On to `CCCCCCCN`, for which the Potency entry was “inactive”.

`CC(=O)Nc1ccccc1C`: the Potency entry was “inactive”. On to `CCCCC(CC)CO` (stereo not given), for which the Potency result is “inactive”. Regarding `C=C(C)C(=O)OCC(C)C`, the Potency entry was “inactive”. Then `CCCCC/C=C/C=C/C=O`, with “inactive”. For `ClCCl`, the Potency entry was “inactive”. On to `O=[N+]([O-])c1ccc(NCCO)c(OCCO)c1`, for which the Potency result was “inactive”. Consider `ICCc1ccccc1`, for which the Potency result was “inactive”. Take `CCC1CO1` (stereo not given): the Potency entry is “inactive”. `Cc1ccc(Cl)cc1N`: the Potency entry is “inactive”.

For `NC(=O)NC(N)=O`, the Potency result is “inactive”.

Regarding `Cc1ccc2ncccc2c1`, the Potency entry is “inactive”. On to `CCCCC(CC)COC(=O)CCCCC(=O)OCC(CC)CCCC` (stereo not given), for which the Potency entry was “inactive”.

For `C1COC1`, the Potency result is “inactive”. Then `NC(=O)/N=N/C(N)=O`, with “inactive”. On to `Cc1ccc(C(C)(C)C)cc1`, for which the Potency entry is “inactive”. In the case of `Nc1cccc2c(=O)[nH][nH]c(=O)c12`, the Potency entry was “inactive”. Turning to `Cc1ccc2oc(=O)ccc2c1`, the Potency entry is “inactive”.

As for `O=[N+]([O-])c1ccc(Cl)cc1Cl`, the Potency entry was “inactive”. As for `CC(=O)OCCC(C)C`, the Potency entry was “inactive”. Take `CN(C)CCCNCCCN`: the Potency result is “inactive”.

Take `CC(=O)c1ccccc1[N+](=O)[O-]`: the Potency result was “inactive”. In the case of `CCCCC(CC)CNCC(CC)CCCC` (stereo not given), the Potency entry was “inactive”. Regarding `Cc1c(N)cccc1N`, the Potency result is “inactive”. The entry for `CC(=O)c1cccc([N+](=O)[O-])c1` is “inactive”; for `O=[N+]([O-])c1ccc(CCO)cc1` it is “inactive”; for `C=C(C)C(=O)OC` it is “inactive”.
